According to the supplement of paper PMC10941209:

These compounds were tested on Toxoplasma gondii RH 2F1 tachyzoites (intracellular in HFF) (assay: parasite survival relative to DMSO control; higher = less antiparasitic activity, active = 20 or less). Conditions: 1 µM; 72 h.
Summary of the method: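 Toxoplasma gondii RH-2F1 tachyzoites expressing β-galactosidase (5 × 10^3 per well) were used to infect HFF cells at 5 × 10^3 cells/well in 96-well plates for 3 h in D2 medium. Cells then received compound at 1 μM for 72 h at 37°C in 5% CO2, were lysed for 15 min, and were given CPRG, with absorbance at 570 nm read after 30 min. Survival denotes this signal as a percentage of DMSO-treated infected controls. Each value reflects 2 or more biological replicates.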

SMILES	parasite survival
CC(C)c1cc2c(cc1S(=O)(=O)O)[C@@]1(C)CCC[C@@](C)(C(=O)O)[C@@H]1CC2	74.6% (inactive)
O=S(=O)(NCB(O)O)c1ccc(-c2nnn[nH]2)cc1C(F)(F)F	34.1% (inactive)
O=[N+]([O-])c1cn2c(n1)OC[C@@H](OCc1ccc(OC(F)(F)F)cc1)C2	45.2% (inactive)
Clc1ccc(COC(Cn2ccnc2)c2ccc(Cl)cc2Cl)c(Cl)c1 (stereo not given)	21.8% (inactive)
O=S(=O)(Nc1cccc2cccnc12)c1ccccc1	24.5% (inactive)
COc1ccc2cc3[n+](cc2c1OCCN(CCn1cncn1)Cc1ccc(F)cc1F)CCc1cc2c(cc1-3)OCO2	47.3% (inactive)
COc1c(F)c(F)cc2c(=O)c(C(=O)O)cn(C3CC3)c12	63.8% (inactive)
Cc1cc(O)c2c(c1)C(=O)c1c(I)c(O)c(I)c(O)c1C2=O	47% (inactive)
CC[C@H](CO)Nc1nc(NCc2ccccc2)c2ncn(C(C)C)c2n1	87.1% (inactive)
CO[C@@]1(NC(=O)Cc2cccs2)C(=O)N2C(C(=O)O)=C(COC(N)=O)CS[C@@H]21	61.6% (inactive)
COc1cc(Cc2cnc(N)nc2N)c2c(c1OC)OC(C1CC1)C=C2 (stereo not given)	10.4% (active)
CCCCN1C[C@H](O)[C@@H](O)[C@H](O)[C@H]1CO	61.5% (inactive)
O=[N+]([O-])/C(Br)=C/c1ccc(Br)o1	26.6% (inactive)
O=C(CC1Sc2ncnn2C1=O)Nc1ccc(Br)cc1 (stereo not given)	28.1% (inactive)
CO/N=C(\C(=O)N[C@@H]1C(=O)N2C(C(=O)OCOC(=O)C(C)(C)C)=C(/C=C\c3scnc3C)CS[C@H]12)c1csc(N)n1	54.4% (inactive)
CC(C)(C)c1cc(C(=O)/C(C#N)=N/Nc2cccc(Cl)c2)no1	37.6% (inactive)
CNC(=O)C1O[C@@H](n2cnc3c(NCc4cccc(I)c4)nc(Cl)nc32)[C@H](O)[C@@H]1O (stereo not given in full)	68.3% (inactive)
Cc1cccc(CC(=O)N[C@H]2CCOC2=O)c1	38.3% (inactive)
O=C(O)CSc1cc(NS(=O)(=O)c2cccc3cccnc23)c2ccccc2c1O	60.2% (inactive)
CCNC(=O)Nc1cn2c(-c3ncc(CC)cn3)cc(-c3cccnc3)cc2n1	34.6% (inactive)

SMILES	parasite survival
Fc1ccc2c(/C=C/c3nnn[nH]3)c[nH]c2c1	47.3% (inactive)
CCCCCc1ccc(C(=O)NCCn2cc(CCCCCc3c[nH]c(N)n3)nn2)cc1	67.5% (inactive)
NC(=O)c1cnccn1	52.5% (inactive)
Nc1nc(O)c(Br)c(-c2cccc(Cl)c2)n1	63.8% (inactive)
O=C(Nc1ccc(Cl)c(C(F)(F)F)c1)C(CCCl)C(=O)Nc1ccc(Cl)c(C(F)(F)F)c1	15.6% (active)
CN(C)c1[nH]c(=O)ncc1F	36.6% (inactive)
COc1cccc(N2CCN(C3=Nc4c(F)cccc4[C@H](CC(=O)O)N3c3cc(C(F)(F)F)ccc3OC)CC2)c1	41.2% (inactive)
Clc1cc(Cl)c2c(c1)CCc1ccccc1C2n1ccnc1 (stereo not given)	7.97% (active)
CCN(CC)CCn1c(=N)n(CC(O)COc2ccc(Cl)cc2Cl)c2ccccc21 (stereo not given)	26.7% (inactive)
O=C(N[C@H](CCS)C(=O)N[C@H](Cc1ccccc1)C(=O)O)c1cc2ccccc2[nH]1	45.8% (inactive)
CC(C)(C)NC(=O)[C@@H]1C[C@@H]2CCCC[C@@H]2CN1C[C@@H](O)[C@H](Cc1ccccc1)NC(=O)[C@H](CC(N)=O)NC(=O)c1ccc2ccccc2n1	39% (inactive)
C[Si]1(C)CCN(Cc2cc(-c3ccc(Cl)cc3)n(-c3ccc(Cl)cc3)n2)CC1	13.7% (active)
Nc1cccc(-c2nc(N)nc(NC3Cc4ccccc4C3)n2)c1	42.3% (inactive)
O=C(NCCN1CCCCC1)c1cccc(C(F)(F)F)c1	67.5% (inactive)
Cc1nc(Nc2ccc(F)cc2)nc(N2CCc3ccccc3C2C)c1C (stereo not given)	20.5% (inactive)
Cc1c(OCC(F)(F)F)ccnc1C[S+]([O-])c1nc2ccccc2[nH]1 (stereo not given)	45.7% (inactive)
O=C(O)c1ccc(-c2ccc(O[C@H]3O[C@H](CO)[C@@H](O)[C@H](O)[C@@H]3O)cc2)cc1	46.4% (inactive)
C=C[C@]1(C)C[C@@H](OC(=O)CS[C@@H]2C[C@H]3CC[C@@H](C2)N3C)[C@]2(C)[C@H](C)CC[C@]3(CCC(=O)[C@H]32)[C@@H](C)[C@@H]1O	18.1% (active)
Cc1nc2ccc(Cl)cc2c(-c2ccccc2)c1CC(=O)O	79.3% (inactive)
Nc1cnn(C2OC(CO)C(O)C2O)c(=O)n1 (stereo not given)	76.2% (inactive)
